Screen size: about 39,000 compounds; about 3,300 (8.5%) were called active. For the sample, actives were picked, then their nearest neighbours and some compounds at random.

This experiment relates to HepG2. Nature of the experiment: cytotoxicity call (relative viability < 0.9). As to conditions: 10 µM.
On to `O=[N+]([O-])c1cc(O)c(O)c([N+](=O)[O-])c1`, for which the cytotoxicity call was “inactive”.
For `CC(C)(C)[C@H]1CC[C@@]2(CC1)C[C@@H](C[Si](C)(C)C)OO2`, the cytotoxicity call is “inactive”.
Next, `CC(=O)OCC1=C2C(=O)[O][Zn][O]C(=O)[C@@H](N)CCCC(=O)N[C@@H]3C(=O)N2[C@@H]3SC1`: “inactive”; `C/C(=C\[C@@H](N)C(=O)O)CP(=O)(O)O`: “inactive”.
Turning to `CC(C)c1cccc(C(C)C)c1O`, the cytotoxicity call was “active”.
Regarding `O=S(=O)(N[C@H]1CCO[C@]2(CCNC2)C1)C1CC1`, the cytotoxicity call was “inactive”.
As for `O[C@H]1CNC[C@@H]1N1CCCCC1`, the entry is “inactive”.
Next, `CNCC(=O)c1ccc(O)c(O)c1.Cl`: “inactive”.
Consider `CCC(CC)C(=O)N[C@@H]1[C@@H]2CNC[C@@H]21`, for which the cytotoxicity call was “inactive”.
On to `C=CCOC(=O)[C@@H]1[C@H](C(=O)OC)N(C)[C@@H](c2ccccc2)[C@]12C(=O)Nc1ccc(I)cc12`, for which the cytotoxicity call was “inactive”.
Turning to `CS(=O)(=O)C1C[C@H]2CC[C@@H](C1)N2` (stereo partly specified), the cytotoxicity call was “inactive”.
`C[CH2][Hg][S]c1ccccc1C(=O)[O-].[Na+]`: the cytotoxicity call is “active”.
Consider `Cc1cc([N+](=O)[O-])cnc1N1CCNCC1`, for which the cytotoxicity call is “inactive”.
As to `C[C@@H]1CN([C@@H](C)CO)C(=O)CCCn2cc(nn2)CO[C@H]1CN(C)C(=O)Oc1ccc2ccccc2c1`, the cytotoxicity call is “inactive”.
In the case of `CCC1CN2CCc3cc(OC)c(OC)cc3C2CC1CC1NCCc2cc(OC)c(OC)cc21.Cl.Cl` (stereo unspecified), the cytotoxicity call was “active”.
With `CCCCCCCCCC(=O)O[C@@H]1[C@@H](C)[C@]2(O)[C@@H](C=C(CO)C[C@]3(O)C(=O)C(C)=C[C@@H]23)[C@@H]2C(C)(C)[C@@]12OC(=O)CCCCCCCCC`, the cytotoxicity call is “active”.
As for `C[C@@H]1O[C@@H](O[C@H]2CC[C@]3(C=O)[C@H]4CC[C@]5(C)[C@@H](C6=CC(=O)OC6)CC[C@]5(O)[C@@H]4CC[C@]3(O)C2)[C@H](O)[C@H](O)[C@H]1O`, the entry is “active”; as for `CNC(C)(C)Cc1ccccc1.O=S(=O)(O)O`, “inactive”.
On to `COc1ccc2cc(CCN)c(=O)[nH]c2c1`, for which the cytotoxicity call is “inactive”.
For `Cc1cc([C@@H](C#N)c2ccc(Cl)cc2)c(Cl)cc1NC(=O)c1cc(I)cc(I)c1O`, the cytotoxicity call was “inactive”.
`COC(=O)C1CC(OC(C)=O)C(=O)C2C1(C)CCC1C(=O)OC(c3ccoc3)CC12C` (stereo unspecified): the cytotoxicity call was “inactive”.
Consider `CCCN1CC(CSC)CC2c3cccc4[nH]cc(c34)CC21.CS(=O)(=O)O` (stereo unspecified), for which the cytotoxicity call was “inactive”.
Regarding `COC(=O)[C@@H]1C(=O)NC[C@H]1C(C)C`, the cytotoxicity call was “inactive”.
Turning to `Oc1ccccc1-c1ccccc1`, the cytotoxicity call is “inactive”.
Next, `OC[C@@H]1[C@@H](O)[C@H](O)[C@H]2[C@@H](O)CCN21`: “inactive”; `CCC1(C2OC(C3OC(O)(CO)C(C)CC3C)CC2C)CCC(C2(C)CCC3(CC(O)C(C)C(C(C)C(OC)C(C)C(=O)[O-])O3)O2)O1.[Na+]` (stereo unspecified): “active”.
Turning to `COc1cc(C2c3cc4c(cc3C(O)C3COC(=O)C23)OCO4)cc(OC)c1OC` (stereo unspecified), the cytotoxicity call is “active”.
As for `CC(C)C[C@H]1C(=O)N2CCC[C@H]2[C@]2(O)O[C@](NC(=O)[C@@H]3C=C4c5cccc6[nH]c(Br)c(c56)C[C@H]4N(C)C3)(C(C)C)C(=O)N12`, the entry is “inactive”; as for `N[C@@H](CO)Cc1ccccc1`, “inactive”; as for `Cc1cccnc1N1CCNCC1`, “inactive”.
With `CC12CCC3c4ccc(OC(=O)N(CCCl)CCCl)cc4CCC3C1CCC2O` (stereo unspecified), the cytotoxicity call is “active”.
Turning to `[N-]=[N+]=NCc1ccccc1C[C@]1(C(=O)N2CCCCC2)N=C(c2ccc(OCCCO)cc2)O[C@H]1c1ccccc1N=[N+]=[N-]`, the cytotoxicity call is “active”.
`O=C1CCCC2C3CCCN4CCCC(CN12)C34` (stereo unspecified): the cytotoxicity call is “inactive”.
With `CCN(CC)CCOC(=O)C(O)(c1ccccc1)c1ccccc1.Cl`, the cytotoxicity call was “inactive”.
With `C=CCC1(O)CCC2C3CCC4=CCCCC4C3CCC21C` (stereo unspecified), the cytotoxicity call is “inactive”.
Regarding `Cc1nc2c(=O)n(C)c(=O)nc-2n(C)n1`, the cytotoxicity call was “active”.
Next, `CN(C)C(=O)C(CCN1CCC(O)(c2ccc(Cl)cc2)CC1)(c1ccccc1)c1ccccc1.Cl`: “active”; `c1cc(N2CCNCC2)ccn1`: “inactive”; `CN(C)C(=O)[C@@]1(Cc2ccccc2N=[N+]=[N-])N=C(c2ccc(OCCCO)cc2)O[C@H]1c1ccccc1N=[N+]=[N-]`: “inactive”.
In the case of `N#Cc1cccnc1N1CCNCC1`, the cytotoxicity call was “inactive”.
On to `CC1=C2CCC3C4CCC(=O)C4(C)CCC3C2(C)CCC1=O` (stereo unspecified), for which the cytotoxicity call was “inactive”.
Turning to `CC=Cc1ccc2c(c1)OCO2`, the cytotoxicity call was “inactive”.
Regarding `Oc1cc2c(cc1O)CNCC2`, the cytotoxicity call is “inactive”.
Next, `O=C1CCCC2C3CC(CN12)C1CCCCN1C3.[O-][Cl+3]([O-])([O-])O` (stereo unspecified): “inactive”.
In the case of `CC(C)(C)[C@]1(O)C[C@@H]2OC(=O)C[C@@]23C(=O)O[C@@H]2OC(=O)[C@H](O)[C@]213`, the cytotoxicity call was “inactive”.
As for `CN1CCN(CC2CC2)C(=O)C12CCNCC2`, the cytotoxicity call was “inactive”.
Consider `COC(=O)C[C@@H]1CC[C@H]2NC[C@H](O)COC[C@@H]2O1`, for which the cytotoxicity call was “inactive”.
Take `N[C@@H](c1ccccc1)[C@@H](N)c1ccccc1`: the cytotoxicity call was “inactive”.
With `CC(=O)OC1C(=O)C2(C)C(O)CC3OCC3(OC(C)=O)C2C(OC(=O)c2ccccc2)C2(O)CC(O)C(C)=C1C2(C)C` (stereo unspecified), the cytotoxicity call is “active”.
On to `CN(C)C(=O)Oc1ccc[n+](C)c1`, for which the cytotoxicity call was “inactive”.
For the compound `CN1CCN(c2ccccc2CN)CC1`, the cytotoxicity call was “inactive”.
For the compound `CCn1nc(-c2cccnc2)nc2c(=O)n(C)c(=O)nc1-2`, the cytotoxicity call was “active”.
Take `CC1=C(O)C(=O)C=C2C1=CC=C1C2(C)CCC2(C)C3CC(C)(C(=O)O)CCC3(C)CCC12C` (stereo unspecified): the cytotoxicity call is “active”.
Regarding `COCCCNC(=O)[C@H]1N[C@H]2C[C@@H]1C[C@@H]2F`, the cytotoxicity call was “inactive”.
In the case of `NCCc1c[nH]c2ccc(OCC(=O)O)cc12`, the cytotoxicity call is “inactive”.
In the case of `O=S(=O)(O)O.Oc1cccc2cccnc12`, the cytotoxicity call was “active”.
On to `Cl.NCC(O)c1ccc(O)cc1` (stereo unspecified), for which the cytotoxicity call is “inactive”.
Next, `CCCCC1C(=O)NC(=S)NC1=O`: “inactive”; `C1CNC[C@@H](N2CCCC2)C1`: “inactive”; `OC[C@H]1O[C@@H](Oc2c[nH]c3ccc(Br)c(Cl)c23)[C@H](O)[C@@H](O)[C@H]1O`: “inactive”.
Next, `O=C1C=C2C(=CCO[C@@H]2O)O1`: “inactive”.
In the case of `CN1C[C@H]2CN(Cc3nccn3C)C[C@H]2C1=O`, the cytotoxicity call was “inactive”.
As for `CC(C)=CCC[C@]1(C)C=Cc2c(O)c3c(c(CC=C(C)C)c2O1)O[C@]12[C@H](C[C@@H]4C[C@H]1C(C)(C)O[C@]2(C/C=C(/C)C(=O)O)[C@@H]4O)C3=O`, the entry is “inactive”; as for `c1cnc2[nH]cc(CN3CCNCC3)c2c1`, “inactive”; as for `CC12CCC3C(CCC4CC(O)CCC43C)C1CCC2=O` (stereo unspecified), “inactive”.
In the case of `CN(CC[C@H](N)CC(=O)N[C@H]1C=C[C@@H](n2ccc(N)nc2=O)O[C@@H]1C(=O)O)C(=N)N`, the cytotoxicity call was “inactive”.
Regarding `Cc1cc(O[C@@H]2O[C@H](CO)[C@@H](O)[C@H](O)[C@H]2O)c2c3c(c(=O)oc2c1)CCC3`, the cytotoxicity call was “inactive”.
As for `C[C@@H](O)CN1C[C@H]2C[C@@H](C1)c1cccc(=O)n1C2`, the entry is “inactive”; as for `CCn1cnc2c(Nc3cccc(Cl)c3)nc(N[C@@H]3CCCC[C@@H]3N)nc21`, “active”.
Turning to `CNC(=O)Oc1ccc2c(c1)C1(C)CCN(C)C1N2C` (stereo unspecified), the cytotoxicity call was “active”.
Next, `O=C([O-])c1ccccc1-c1c2cc(Br)c(=O)cc-2oc2[c]([Hg][OH])c([O-])c(Br)cc12.[Na+].[Na+]`: “inactive”.
`O=C(c1ccco1)N1[C@@H]2CC[C@H]1CNC2`: the cytotoxicity call was “inactive”.
As for `CCOc1ccc(N2CCNCC2)nn1`, the entry is “inactive”; as for `COc1ccc2c(c1O)-c1c(OC)c(OC)cc3c1C(C2)N(C)CC3` (stereo unspecified), “inactive”; as for `FC(F)(F)c1nnc(N2CCNCC2)s1`, “inactive”.
Consider `COc1ccc([C@H]2CC(=O)N3CCNC[C@@H]23)cc1`, for which the cytotoxicity call was “inactive”.
As for `NCCc1ccc(C(=O)c2ccccc2)cc1`, the cytotoxicity call is “inactive”.
In the case of `ClC(Cl)=C(c1ccc(Cl)cc1)c1ccc(Cl)cc1`, the cytotoxicity call is “inactive”.
`Br.COc1ccc2c(c1)C13CCCCC1C(C2)N(C)CC3` (stereo unspecified): the cytotoxicity call is “inactive”.
With `Cc1[nH]c2ccc(O)cc2c1CCN`, the cytotoxicity call was “inactive”.
On to `CCC(CO)NC(=O)C1C=C2c3cccc4c3c(cn4C)CC2N(C)C1.O=C(O)C=CC(=O)O` (stereo unspecified), for which the cytotoxicity call is “inactive”.
Turning to `CC[C@@H]1/C=C/C=C/C[C@H](C)[C@@H](O)[C@](C)(O)C(=O)[C@H](C)[C@@H](O)[C@H](C)C(=O)[C@H](C)[C@@H](O)[C@H](C)/C=C/C(=O)O[C@H]2[C@@H](C)[C@@H](CC1)O[C@@]1(CC[C@@H](C)[C@@H](C[C@H](C)O)O1)[C@@H]2C`, the cytotoxicity call was “inactive”.
`CN1CCOC[C@]2(CCCNC2)C1`: the cytotoxicity call was “inactive”.
As for `CC(=O)OC1CC2(C)C(c3ccoc3)CC3OC32C2(C)C(=O)C(O)=C3C(C)(C)C(=O)C=CC3(C)C12` (stereo unspecified), the cytotoxicity call is “active”.
In the case of `C[C@]12CC[C@@H]3c4ccc(OC(=O)N(CCCl)CCCl)cc4CC[C@H]3[C@@H]1CC[C@@H]2OP(=O)(O)O`, the cytotoxicity call is “inactive”.
Consider `O=C1NCN(c2ccccc2)C12CCNCC2`, for which the cytotoxicity call is “inactive”.
Next, `O=C1C=CC(=O)c2c(O)cccc21`: “active”; `C#CC1(O)C=CC2C3CCC4=CC(=O)CCC4C3CCC21CC` (stereo unspecified): “inactive”; `CC1(C)CCC(C)(C)c2cc(-c3csc(CC#N)n3)ccc21`: “inactive”.
Next, `COc1ccc(CCN)cc1OC`: “inactive”; `Cc1ccc(C=C2C(=O)NC(=O)NC2=O)cc1`: “inactive”.
For the compound `O=[N+]([O-])OC1COC2C(O)COC12` (stereo unspecified), the cytotoxicity call is “inactive”.
Take `CC(=O)[O][PbH2][O]C(C)=O`: the cytotoxicity call is “inactive”.
As for `Cn1cc(CN2C[C@H]3CNC[C@H]3C2)cn1`, the entry is “inactive”; as for `COCCC(=O)N1C[C@H]2CCN[C@H]2C1`, “inactive”; as for `COc1ccc(OC(=O)N(C)C[C@H]2OCc3ccccc3-c3c(n(C)c4ccccc34)C(=O)N([C@@H](C)CO)C[C@H]2C)cc1`, “inactive”.
Turning to `N[C@H]1CCCN(Cc2cccnc2)C1`, the cytotoxicity call is “inactive”.
Consider `CC(=C1C(=O)NC(=O)NC1=O)c1ccc(N)cc1`, for which the cytotoxicity call is “inactive”.
`C[C@H]1CN([C@@H](C)CO)C(=O)CCCn2nncc2CO[C@@H]1CN(C)C(=O)Oc1ccc2ccccc2c1`: the cytotoxicity call was “inactive”.
Turning to `COc1cccc(-c2ccc3c(CCN)c[nH]c3c2)c1`, the cytotoxicity call is “active”.
Consider `O=[N+]([O-])c1c(NCCO)ccc2nonc12`, for which the cytotoxicity call is “inactive”.

Source of the values: the antibiotic and cytotoxicity screens of Wong et al. (2023).
